Key:
Test in all cases: PBM binding z-score (relative to random genomic background probes); higher = stronger binding; sequences stand for … in GC…GCGATTGACAGCGTAGAATGAAGG
[1] = tested on: PPARg:RXRa DBDmut IVT, anti-RXR (DBD mutation: RXRa K156A/R161A, NR concentration 270 nM, RXRa partner concentration 90 nM)
Outline: (§1)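 Probes were double-stranded and carried 34-nt variable regions with direct-repeat seeds, single-nucleotide variants, half-site ablations and random human genomic background sequences, printed on custom Agilent 4×180K protein-binding microarrays. Arrays were incubated 1 h with ligand-free nuclear receptor dimers in PBS pH 7.4, 2% milk, 0.02% Triton X-100, 1 mM DTT, 0.2 mg/mL BSA and 0.4 mg/ml salmon testes DNA. Antibodies against each partner (one per run) detected binding, and scanned fluorescence was regression-normalized. Binding z-scores use the random background probes as reference.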

[2] = tested on: PPARg:RXRa IVT, anti-PPARg (NR concentration 270 nM, RXRa partner concentration 90 nM)
Outline: as §1

[3] = tested on: PPARg DBDmut:RXRa IVT, anti-PPARg (DBD mutation: PPARg1 K132A/R137A, NR concentration 270 nM, RXRa partner concentration 90 nM)
Outline: as §1

[4] = tested on: PPARg DBDmut IVT, anti-PPARg (DBD mutation: PPARg1 K132A/R137A, NR concentration 270 nM)
Outline: as §1

[5] = tested on: PPARg homodimer (NR concentration 180 nM)
Outline: as §1

[6] = tested on: PXR:RXRa (NR concentration 270 nM, RXRa partner concentration 90 nM)
Outline: as §1

[7] = tested on: PXR homodimer (NR concentration 270 nM)
Outline: as §1

[8] = tested on: RARa:RXR (NR concentration 270 nM, RXRa partner concentration 90 nM)
Outline: as §1

[9] = tested on: RARa homodimer (NR concentration 270 nM)
Outline: as §1

[10] = tested on: RARb:RXRa (NR concentration 270 nM, RXRa partner concentration 90 nM)
Outline: as §1

GTACCAAGGTGAATAGGACGTTGATGAGTAGGCG
PBM binding z-score [1]: 1.26
PBM binding z-score [2]: 1.93
PBM binding z-score [3]: 0.467
PBM binding z-score [4]: 0.284
PBM binding z-score [5]: 0.583
PBM binding z-score [6]: -0.246
PBM binding z-score [7]: -0.00267
PBM binding z-score [8]: -0.0237
PBM binding z-score [9]: 0.381
PBM binding z-score [10]: 1.14

ACTTACGGGTCAACGAGGTTATAGTACGCGTATA
PBM binding z-score [1]: 3.12
PBM binding z-score [2]: 4.22
PBM binding z-score [3]: 1.99
PBM binding z-score [4]: 1.76
PBM binding z-score [5]: 2.88
PBM binding z-score [6]: 5.39
PBM binding z-score [7]: 4.31
PBM binding z-score [8]: 5.61
PBM binding z-score [9]: 1.04
PBM binding z-score [10]: 4.13

CAAACTAGGTCGCGAAAGGTCAAAGTCGAATGAC
PBM binding z-score [1]: 6.96
PBM binding z-score [2]: 7.13
PBM binding z-score [3]: 1.26
PBM binding z-score [4]: 1.98
PBM binding z-score [5]: 3.65
PBM binding z-score [6]: 6.52
PBM binding z-score [7]: 2.13
PBM binding z-score [8]: 6.77
PBM binding z-score [9]: 2.38
PBM binding z-score [10]: 5.01

TCATATAGGTAATACAGGAGAAAGTCGGCATCTA
PBM binding z-score [1]: 4.09
PBM binding z-score [2]: 2.1
PBM binding z-score [3]: 1.79
PBM binding z-score [4]: 0.92
PBM binding z-score [5]: 0.788
PBM binding z-score [6]: 0.627
PBM binding z-score [7]: 0.0379
PBM binding z-score [8]: 0.706
PBM binding z-score [9]: 1.13
PBM binding z-score [10]: 0.369

TTACCAGGGTGAAGGTCGTTGATCCCTCTGTAGA
PBM binding z-score [1]: 1.33
PBM binding z-score [2]: 3.97
PBM binding z-score [3]: 0.161
PBM binding z-score [4]: -0.0741
PBM binding z-score [5]: 1.08
PBM binding z-score [6]: 1.6
PBM binding z-score [7]: 0.104
PBM binding z-score [8]: 1.86
PBM binding z-score [9]: -0.0972
PBM binding z-score [10]: 1.69

ACTTACGGGTCAACGAGGTTATAGAACGCGTATA
PBM binding z-score [1]: 3.53
PBM binding z-score [2]: 4.42
PBM binding z-score [3]: 1.71
PBM binding z-score [4]: 1.43
PBM binding z-score [5]: 1.66
PBM binding z-score [6]: 5.08
PBM binding z-score [7]: 2.8
PBM binding z-score [8]: 4.99
PBM binding z-score [9]: 0.996
PBM binding z-score [10]: 4.35

TCTGCTGGGTCAGTTGGTCAGCTAACGAGCTGCC
PBM binding z-score [1]: 2.22
PBM binding z-score [2]: 2.74
PBM binding z-score [3]: 0.569
PBM binding z-score [4]: -0.161
PBM binding z-score [5]: -0.167
PBM binding z-score [6]: 0.0304
PBM binding z-score [7]: -0.922
PBM binding z-score [8]: 0.33
PBM binding z-score [9]: -0.731
PBM binding z-score [10]: 3.19

TAGCCTAGGTCATACGGGCCAGTATAGTGTCGGC
PBM binding z-score [1]: 1.67
PBM binding z-score [2]: 2.89
PBM binding z-score [3]: -0.195
PBM binding z-score [4]: -0.639
PBM binding z-score [5]: 0.811
PBM binding z-score [6]: 1.66
PBM binding z-score [7]: -0.13
PBM binding z-score [8]: 2.4
PBM binding z-score [9]: 0.0154
PBM binding z-score [10]: 3.56

CGAAGTAGGTCATTGACAGGACAGTGAATAGTAA
PBM binding z-score [1]: 8.42
PBM binding z-score [2]: 8.66
PBM binding z-score [3]: 3.43
PBM binding z-score [4]: 2.58
PBM binding z-score [5]: 2.08
PBM binding z-score [6]: 2.16
PBM binding z-score [7]: 0.395
PBM binding z-score [8]: 2.66
PBM binding z-score [9]: 0.16
PBM binding z-score [10]: 3.58

CCAGACAGGTGGAAGGTAACTCAGTCTGGTACGC
PBM binding z-score [1]: -0.367
PBM binding z-score [2]: -0.196
PBM binding z-score [3]: -1.35
PBM binding z-score [4]: -1.42
PBM binding z-score [5]: 0.35
PBM binding z-score [6]: -0.242
PBM binding z-score [7]: -0.0179
PBM binding z-score [8]: -0.223
PBM binding z-score [9]: 0.246
PBM binding z-score [10]: -0.313

CCTGCTGGGCCATTCAGAGGTCATTGATCATATG
PBM binding z-score [1]: 0.632
PBM binding z-score [2]: 1.28
PBM binding z-score [3]: -1.02
PBM binding z-score [4]: -0.733
PBM binding z-score [5]: 1.68
PBM binding z-score [6]: 4.82
PBM binding z-score [7]: 2.03
PBM binding z-score [8]: 4.69
PBM binding z-score [9]: -0.506
PBM binding z-score [10]: 3.23

CCTAGCAGGCCAATCTGGGTCACTCAAGGCTTGA
PBM binding z-score [1]: 4.72
PBM binding z-score [2]: 5.12
PBM binding z-score [3]: -1.06
PBM binding z-score [4]: -0.836
PBM binding z-score [5]: 0.786
PBM binding z-score [6]: 0.995
PBM binding z-score [7]: -0.679
PBM binding z-score [8]: 1.17
PBM binding z-score [9]: -0.672
PBM binding z-score [10]: 1.58

GCTCGGAGGACAAGGACAGAGCTTTGTCCGTAGA
PBM binding z-score [1]: -0.897
PBM binding z-score [2]: -0.505
PBM binding z-score [3]: -1.52
PBM binding z-score [4]: -0.297
PBM binding z-score [5]: -0.588
PBM binding z-score [6]: -0.527
PBM binding z-score [7]: -0.912
PBM binding z-score [8]: -0.421
PBM binding z-score [9]: -1.45
PBM binding z-score [10]: 0.929

GCTGCTAGGTCAGGTTGGTCAGCTAGCGGGTACG
PBM binding z-score [1]: 2.9
PBM binding z-score [2]: 1.88
PBM binding z-score [3]: -0.638
PBM binding z-score [4]: -1.03
PBM binding z-score [5]: 0.481
PBM binding z-score [6]: 0.0467
PBM binding z-score [7]: -1.01
PBM binding z-score [8]: 0.604
PBM binding z-score [9]: -0.467
PBM binding z-score [10]: 3.38

AGAACGAGGGCAATGAGTTAATAGCACGGGTGGC
PBM binding z-score [1]: 3.29
PBM binding z-score [2]: 2.59
PBM binding z-score [3]: 0.242
PBM binding z-score [4]: 0.395
PBM binding z-score [5]: 0.0728
PBM binding z-score [6]: 1.43
PBM binding z-score [7]: 2.98
PBM binding z-score [8]: 0.239
PBM binding z-score [9]: -0.224
PBM binding z-score [10]: 2.04

CTCGAAAGGTTGGTTGAGGTGAGTATACGGATAA
PBM binding z-score [1]: -0.057
PBM binding z-score [2]: 0.667
PBM binding z-score [3]: -0.538
PBM binding z-score [4]: -0.309
PBM binding z-score [5]: 0.774
PBM binding z-score [6]: 1.11
PBM binding z-score [7]: 0.376
PBM binding z-score [8]: 1.09
PBM binding z-score [9]: 0.368
PBM binding z-score [10]: 1.17

CCTCCTAGGTCAATGGTCAGCTAAAGCAGCTCGC
PBM binding z-score [1]: 3.61
PBM binding z-score [2]: 3.53
PBM binding z-score [3]: -0.066
PBM binding z-score [4]: 0.119
PBM binding z-score [5]: 2.06
PBM binding z-score [6]: 1.28
PBM binding z-score [7]: -0.0378
PBM binding z-score [8]: 1.98
PBM binding z-score [9]: 0.584
PBM binding z-score [10]: 3.77

GCTGCTAGGTCAAGTGATGGTCAGCTAAAGCTCG
PBM binding z-score [1]: 4.64
PBM binding z-score [2]: 4.05
PBM binding z-score [3]: 0.0181
PBM binding z-score [4]: -0.582
PBM binding z-score [5]: 1.55
PBM binding z-score [6]: 1.43
PBM binding z-score [7]: -0.69
PBM binding z-score [8]: 2.5
PBM binding z-score [9]: -0.171
PBM binding z-score [10]: 4.11

GATACAGGGTCCGCTAGAGGCCAGAGTATGGAAA
PBM binding z-score [1]: -1.31
PBM binding z-score [2]: -0.762
PBM binding z-score [3]: -1.66
PBM binding z-score [4]: -1.32
PBM binding z-score [5]: -0.788
PBM binding z-score [6]: -0.821
PBM binding z-score [7]: -0.331
PBM binding z-score [8]: -0.782
PBM binding z-score [9]: -1.34
PBM binding z-score [10]: 0.181

TCTTGCAGATCAAGCAGGTTAAGAAAGCCTGAGT
PBM binding z-score [1]: 0.549
PBM binding z-score [2]: -0.312
PBM binding z-score [3]: -0.516
PBM binding z-score [4]: -0.801
PBM binding z-score [5]: -0.945
PBM binding z-score [6]: 0.199
PBM binding z-score [7]: -0.285
PBM binding z-score [8]: 0.324
PBM binding z-score [9]: -1.11
PBM binding z-score [10]: -0.136

TCTTGTTGATCAACAGGAGGTTAAGAAAGATCGA
PBM binding z-score [1]: 0.718
PBM binding z-score [2]: 0.445
PBM binding z-score [3]: 1.15
PBM binding z-score [4]: 0.996
PBM binding z-score [5]: -0.401
PBM binding z-score [6]: 0.703
PBM binding z-score [7]: -0.344
PBM binding z-score [8]: 0.688
PBM binding z-score [9]: -0.505
PBM binding z-score [10]: 0.432

CTCGAAAGGTCGTGCTCAGGTGAGTTTACCAAAC
PBM binding z-score [1]: 0.999
PBM binding z-score [2]: 1.89
PBM binding z-score [3]: 0.777
PBM binding z-score [4]: 0.0952
PBM binding z-score [5]: 3.04
PBM binding z-score [6]: 3.93
PBM binding z-score [7]: 1.33
PBM binding z-score [8]: 4.47
PBM binding z-score [9]: 0.43
PBM binding z-score [10]: 3.79

CGTCCAAGGTCAGACAGGTCAGTGAATGCCGAGT
PBM binding z-score [1]: 2.43
PBM binding z-score [2]: 2.79
PBM binding z-score [3]: -0.527
PBM binding z-score [4]: -0.665
PBM binding z-score [5]: 2.82
PBM binding z-score [6]: 4.38
PBM binding z-score [7]: 6.4
PBM binding z-score [8]: 4.28
PBM binding z-score [9]: 0.847
PBM binding z-score [10]: 4.93

AGAATGAGGTTATAAGTAGATCAGGGAAGAAAGT
PBM binding z-score [1]: 3.03
PBM binding z-score [2]: 2.5
PBM binding z-score [3]: 0.674
PBM binding z-score [4]: 0.782
PBM binding z-score [5]: 1.83
PBM binding z-score [6]: 1.47
PBM binding z-score [7]: 0.923
PBM binding z-score [8]: 1.88
PBM binding z-score [9]: 0.571
PBM binding z-score [10]: 1.25

From the supplement of paper PMC6555819
